Here are results for 30 molecules from PubChem BioAssay (NCATS).

The nature of experiment [1]: qHTS drug screen for cell cycle checkpoint inhibitors in PARPi-resistant BRCA-mutant ovarian cancer cell lines. (AID 1963452). Conditions: PEO1/OlaR viability, CellTiter-Glo luminescence, 96 h, stronger effect = lower value. The essentials:
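PEO1, PEO4 and PEO1/OlaR ovarian cancer cells, 600 per well, exposed 96 h at 37C to a dilution series. Viability read by CellTiter-Glo luminescence, normalized to DMSO and empty wells; activity summarized as Z-AUC.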
(In qHTS, concentration-response curves come from the screen itself.)

A short description of experiment [2]: qHTS Counterscreen for compound interference against the NCATS DSHEA and TCM libraries (AID 1919978; active = well fitted curve in the direction sought with a large enough effect; an effect the other way counts as inactive or inconclusive; also: % of control where 0% means no effect). The following applies: firefly luciferase detection reagent interference, luminescence. The essentials:
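D-luciferin (1 uM final) or 100 mM potassium phosphate buffer alone was preincubated 15 min at RT with compounds (19.5 nM to 39.8 uM final). Luciferin detection reagent was then added and luminescence read after 30 min at RT.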

Experiment [3] can be described thus: Dual reporter qHTS for agonist of Pregnane X Receptor (hPXR) against the NCATS DSHEA and TCM libraries: Fluorescence readout (AID 1920058; active = well fitted curve in the direction sought with a large enough effect; an effect the other way counts as inactive or inconclusive; also: 0% is about no effect). The following applies: PXR dual reporter cells; series mostly up to 40 µM. The essentials:
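Cells were plated at 2000 per well and allowed to attach for 5 h. Test substances were pinned in and incubated roughly 24 h. CellTiter-Fluor was then added and fluorescence measured after 1 h.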

Experiment [4] deals with Nuclear receptor subfamily 1 group I member 2 (Homo sapiens) (UniProt O75469). Put plainly: Dual reporter qHTS for agonist of Pregnane X Receptor (hPXR) against the NCATS DSHEA and TCM libraries: Luminescence readout (AID 1920059; active = well fitted curve in the direction sought with a large enough effect; an effect the other way counts as inactive or inconclusive; also: potency is read from the fitted curve at half-maximal effect). The following applies: hPXR dual reporter cells, luciferase luminescence agonist; series mostly up to 40 µM. The essentials:
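Luminescent PXR reporter read (ONE-Glo) after a CellTiter-Fluor viability read, following 24 h, 37C treatment of HepG2 cells stably carrying hPXR-Luc.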

Experiment [5] has the same target. The experiment in a line: Dual reporter qHTS for antagonist of Pregnane X Receptor (hPXR) against the NCATS DSHEA and TCM libraries: Luminescence Readout (AID 1920060; active = well fitted curve in the direction sought with a large enough effect; an effect the other way counts as inactive or inconclusive;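 also: HepG2 cells carrying hPXR luciferase reporter stimulated with rifampicin at 2 µM; 0% is about no effect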). The following applies: hPXR dual reporter cells, luciferase luminescence, antagonist mode; series mostly up to 40 µM. The essentials:
(§1)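 hPXR-Luc HepG2 cells exposed 24 h at 37 C to compounds with 2 uM rifampicin in antagonist mode; luciferase luminescence measured by ONE-Glo, with CellTiter-Fluor viability read beforehand.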

The nature of experiment [6]: Dual reporter qHTS for antagonist of Pregnane X Receptor (hPXR) against the NCATS DSHEA and TCM libraries: Fluorescence Readout (AID 1920061; active = well fitted curve in the direction sought with a large enough effect; an effect the other way counts as inactive or inconclusive; also: 0% is about no effect). The following applies: PXR dual reporter cells, antagonist mode; series mostly up to 40 µM. Put shortly:
as §1

Experiment [7] can be described thus: qHTS for identification of novel therapeutic agents for treatment of microphthalmiaassociated transcription factor (MiT) renal cell carcinoma (RCC) (AID 1963991). Conditions: CellTiter-Glo, 48 h, stronger effect = lower value. Put shortly:
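Three TFE3-fusion RCC lines (UOK109, UOK124, UOK145), 500 cells/well in complete medium, were treated with MIPE 4.0 compounds for 48 hours at 37 C. Viability was by CellTiter-Glo luminescence, normalized to DMSO (100%) and empty wells (0%); curves fitted over 11 concentrations.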

Setting [8] is: measured here: PEO1 parental Z-AUC.
Setting [9] is: TFE3-RCC UOK109 viability, measured here: UOK109 Z-AUC.
Setting [10] is: TFE3-RCC viability, measured here: UOK124 Z-AUC.
The mark [11] stands for this setting: TFE3-RCC viability, measured here: UOK145 Z-AUC.

Records with an inconclusive call do not appear. Active and inactive are the calls of the source. Unless noted, calls follow the shape of the full dose curve.

Chain of Nuclear receptor subfamily 1 group I member 2 (Homo sapiens) (O75469 whole entry, looked up): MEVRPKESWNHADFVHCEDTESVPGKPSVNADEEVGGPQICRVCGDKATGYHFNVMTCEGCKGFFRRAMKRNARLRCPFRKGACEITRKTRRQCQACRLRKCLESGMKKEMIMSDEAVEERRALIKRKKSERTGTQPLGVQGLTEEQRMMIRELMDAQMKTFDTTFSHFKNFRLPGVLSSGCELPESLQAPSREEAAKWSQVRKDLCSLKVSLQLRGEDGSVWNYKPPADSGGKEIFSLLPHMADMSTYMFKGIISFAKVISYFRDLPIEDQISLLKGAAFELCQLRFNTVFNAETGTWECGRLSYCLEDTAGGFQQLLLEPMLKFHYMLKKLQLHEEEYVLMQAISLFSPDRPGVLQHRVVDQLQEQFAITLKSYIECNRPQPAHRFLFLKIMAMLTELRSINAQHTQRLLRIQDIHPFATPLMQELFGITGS

In the case of `O=C(Nc1ccccc1Br)N[C@@H]1CCN(c2ccc(C(F)(F)F)cn2)C1`, the Z-AUC in experiment [1] is -0.871 (inactive); in experiment [1] (setting [8]), 0.714; in experiment [1] (measured here: PEO4 Z-AUC) it was 0.446.

`NC(=O)[C@@H](CCC(F)(F)F)N(Cc1ccc(-c2ncon2)cc1F)S(=O)(=O)c1ccc(Cl)cc1`: the Z-AUC in experiment [1] is 0.459 (inactive); in experiment [1] (setting [8]) it was 0.342; in experiment [1] (measured here: PEO4 Z-AUC), 0.442.

For the molecule `O=C(Nc1cccc(Br)c1)c1cccc(S(=O)(=O)N2CCCCCC2)c1`, the Z-AUC in experiment [1] is -0.479 (inactive); in experiment [1] (setting [8]) it was 0.243; in experiment [1] (measured here: PEO4 Z-AUC), -0.0385.

With `O=c1cc(-c2ccc(O)cc2)oc2cc(O)cc(O)c12`, in experiment [2], the max response is -0.0344% (inactive). Also, the result in experiment [3], in experiment [5] and in experiment [6] was inactive. Moreover, in experiment [4], the Potency was 31.6 µM (active). Moreover, the Z-AUC is 0.475 (inactive) in experiment [1], 0.649 in experiment [1] (setting [8]) and 0.805 in experiment [1] (measured here: PEO4 Z-AUC).

Take `C=C1C(=O)[C@@]23C(CC[C@@H]1[C@H]2O)[C@@]12CO[C@]3(O)[C@@H](O)[C@@H]1C(C)(C)CC[C@@H]2O` (some centres undefined): the Z-AUC in experiment [1] is -0.857 (inactive); in experiment [1] (setting [8]), -1.05; in experiment [1] (measured here: PEO4 Z-AUC), -1.08.

`COCCOc1nc(-c2ccc(Cl)c(Cl)c2)n(-c2ccc(NC(=O)CCl)cc2)n1`: the Z-AUC in experiment [1] was -0.18 (inactive); in experiment [1] (setting [8]), 0.0816; in experiment [1] (measured here: PEO4 Z-AUC), -0.069.

For `Nc1ncnc2ccccc12`, the Z-AUC in experiment [1] is -0.0198 (inactive); in experiment [1] (setting [8]), 0.844; in experiment [1] (measured here: PEO4 Z-AUC), 0.705.

Consider `CCn1c(C(=O)N(C2CC2)C2CC2)cc2c3c(ncn3C)c(Nc3cc(C)n(C)n3)nc21`, for which the Z-AUC in experiment [1] was 0.749 (inactive); in experiment [1] (setting [8]), 1.24; in experiment [1] (measured here: PEO4 Z-AUC) it was 1.3.

With `CC(=O)OC1C(C)OC(Oc2c(-c3ccc(O)cc3)oc3cc(O)cc(O)c3c2=O)C(O)C1OC(C)=O` (centres undefined), the Z-AUC in experiment [1] is -0.58 (inactive); in experiment [1] (setting [8]) it was -0.801; in experiment [1] (measured here: PEO4 Z-AUC) it was -0.512.

On to `CCOC(=O)C1=C(N)Oc2ccc(Br)cc2C1C(C#N)C(=O)OCC` (centres undefined), for which the Z-AUC is 1.64 (inactive) in experiment [1], 1.22 in experiment [1] (setting [8]) and 1.22 in experiment [1] (measured here: PEO4 Z-AUC).

`CN(C)Cc1cccc(N=C(c2ccccc2)c2c(O)[nH]c3cc(C(=O)N(C)C)ccc23)c1`: the Z-AUC in experiment [1] was -0.969 (inactive); in experiment [1] (setting [8]) it was -0.73; in experiment [1] (measured here: PEO4 Z-AUC), -1.01.

On to `CN(C[C@@H]1COCCO1)S(=O)(=O)Nc1ccc2ccc3ncc(-c4cnn(C)c4)cc3c(=O)c2c1`, for which the values for the Z-AUC in experiment [1], in experiment [1] (setting [8]) and in experiment [1] (measured here: PEO4 Z-AUC) were -0.656 (inactive), -0.332 and -0.0714, respectively.

Take `Cc1ccn(-c2ccc(-c3ncco3)cc2)c(=O)c1-c1ccc2nc(N)ncc2c1`: the Z-AUC in experiment [1] is 1.02 (inactive); in experiment [1] (setting [8]) it was 0.788; in experiment [1] (measured here: PEO4 Z-AUC), 1.07.

As to `COc1cccc([C@@H](C)NCCCc2ccccc2Cl)c1`, the Z-AUC in experiment [1] was 0.861 (inactive); in experiment [1] (setting [8]), 1.12; in experiment [1] (measured here: PEO4 Z-AUC), 0.597.

For `Cc1nc(N)sc1-c1ccnc(Nc2ccc(N3CCOCC3)cc2)n1`, the Z-AUC in experiment [1] was -0.158 (inactive); in experiment [1] (setting [8]), -0.029; in experiment [1] (measured here: PEO4 Z-AUC) it was -0.545.

For `COc1ccc(-c2coc3cc(O)ccc3c2=O)cc1`, in experiment [2], the max response is -1.37% (inactive). Moreover, the molecule was classed as inactive in experiment [3], in experiment [5] and in experiment [6]. For the same molecule, the results for the z-score in experiment [7] (setting [9]), in experiment [7] (setting [10]) and in experiment [7] (setting [11]) were 0.416, 0.783 and 0.452, respectively.

With `CCOC(CN1C(=O)[C@](CC(=O)Nc2ccc(C)cc2)(NC(=O)Nc2ccc(C)cc2)c2ccccc21)OCC`, the Z-AUC in experiment [1] is 1.21 (inactive); in experiment [1] (setting [8]) it was 1.06; in experiment [1] (measured here: PEO4 Z-AUC) it was 1.28.

In the case of `NC(=O)c1cccc(-c2cc(Nc3ccc(OC(F)(F)F)cc3)ncn2)c1`, the Z-AUC is 1.26 (inactive) in experiment [1], 0.548 in experiment [1] (setting [8]) and 0.648 in experiment [1] (measured here: PEO4 Z-AUC).

As to `CC1(C)CCC(CN2CCN(c3ccc(C(=O)NS(=O)(=O)c4ccc(NCC5CCOCC5)c([N+](=O)[O-])c4)c(Oc4cnc5[nH]ccc5c4)c3)CC2)=C(c2ccc(Cl)cc2)C1`, the Z-AUC in experiment [1] is 0.0291 (inactive); in experiment [1] (setting [8]), 0.742; in experiment [1] (measured here: PEO4 Z-AUC), 0.833.

On to `Cc1ccc(C(C)(O)c2nc3ccccc3s2)c(C)c1` (centres undefined), for which the Z-AUC in experiment [1] was 0.398 (inactive); in experiment [1] (setting [8]), 0.537; in experiment [1] (measured here: PEO4 Z-AUC), 0.368.

For `Nc1ncnc2c1nc(Cl)n2[C@@H]1O[C@H](CO)[C@@H](O)[C@@H]1O`, the Z-AUC in experiment [1] was 0.764 (inactive); in experiment [1] (setting [8]), -0.225; in experiment [1] (measured here: PEO4 Z-AUC), -0.377.

For the molecule `O=C(Nc1cc(Cl)cc2c1[nH]c1cnccc12)c1cccnc1`, the Z-AUC is 0.696 (inactive) in experiment [1], 0.253 in experiment [1] (setting [8]) and 0.368 in experiment [1] (measured here: PEO4 Z-AUC).

In the case of `CN[C@@H](C)C(=O)N[C@H]1CN(C(=O)CC(C)C)CC[C@H]2CC[C@@H](C(=O)NC(c3ccccc3)c3ccccc3)N2C1=O`, the figures for the Z-AUC in experiment [1], in experiment [1] (setting [8]) and in experiment [1] (measured here: PEO4 Z-AUC) were 0.77 (inactive), 0.371 and -0.22, respectively.

On to `CC(C)(Cc1ccc2ccccc2c1)NC[C@@H](O)COc1cccc(Cl)c1C#N`, for which the Z-AUC in experiment [1] was 0.779 (inactive); in experiment [1] (setting [8]) it was 1.04; in experiment [1] (measured here: PEO4 Z-AUC), 0.976.

As to `NS(=O)(=O)c1cccc2c1C(=O)c1cccc(O)c1C2=O`, the results for the Z-AUC in experiment [1], in experiment [1] (setting [8]) and in experiment [1] (measured here: PEO4 Z-AUC) were -1.32 (inactive), -1.19 and -1.74, respectively.

With `Clc1ccc(COC(Cn2ccnc2)c2ccc(Cl)cc2Cl)cc1` (centres undefined), the Z-AUC is 0.343 (inactive) in experiment [1], 0.179 in experiment [1] (setting [8]) and 0.161 in experiment [1] (measured here: PEO4 Z-AUC).

As for `Cc1ccc(C(=O)Nc2cccc(C(F)(F)F)c2)cc1Nc1nc(-c2cccnc2)nc2c1cnn2C`, the Z-AUC was 0.462 (inactive) in experiment [1], 0.182 in experiment [1] (setting [8]) and 0.562 in experiment [1] (measured here: PEO4 Z-AUC).

For the molecule `CCc1ccc(OCc2ccccc2C(=O)Nc2ccc3nc(C)cc(N)c3c2)cc1`, the Z-AUC was -0.061 (inactive) in experiment [1], -0.206 in experiment [1] (setting [8]) and -0.159 in experiment [1] (measured here: PEO4 Z-AUC).

In the case of `CC(C)[C@H](CO)Nc1nc(Nc2ccc(C(=O)O)c(Cl)c2)c2ncn(C(C)C)c2n1`, the Z-AUC in experiment [1] is -0.776 (inactive); in experiment [1] (setting [8]), 0.263; in experiment [1] (measured here: PEO4 Z-AUC), 0.0501.

`COc1cc(O)c2c(c1)C(=O)c1cc(C)cc(O)c1C2=O`: the max response in experiment [2] was 1.06% (inactive). Further, the molecule was called inactive in experiment [3], in experiment [5] and in experiment [6]. Also, the Potency result in experiment [4] is “inactive”. The z-score in experiment [7] (setting [9]) was 1.36; in experiment [7] (setting [10]), 1.13; in experiment [7] (setting [11]), 1.08.
